Test results: PMC7862700, “An all-to-all approach to the identification of sequence-specific readers for epigenetic DNA modifications on cytosine”

Experiments:
Test in all cases: DAPPL (digital affinity profiling via proximity ligation, sequencing); 10 mM Tris-HCl pH 7.5, 50 mM NaCl, 1 mM DTT, 4% glycerol, room temperature, 30 min; GST-TFs on glutathione beads, 16-mer random dsDNA library, 0.1% formaldehyde crosslink after washing; high values mean tight binding
[1] = molecular target: T1, FLI1 (Homo sapiens, UniProt Q01543 1-452); settings: protein: recombinant; tags: N-terminal GST; dsDNA, one strand shown
T1 sequence: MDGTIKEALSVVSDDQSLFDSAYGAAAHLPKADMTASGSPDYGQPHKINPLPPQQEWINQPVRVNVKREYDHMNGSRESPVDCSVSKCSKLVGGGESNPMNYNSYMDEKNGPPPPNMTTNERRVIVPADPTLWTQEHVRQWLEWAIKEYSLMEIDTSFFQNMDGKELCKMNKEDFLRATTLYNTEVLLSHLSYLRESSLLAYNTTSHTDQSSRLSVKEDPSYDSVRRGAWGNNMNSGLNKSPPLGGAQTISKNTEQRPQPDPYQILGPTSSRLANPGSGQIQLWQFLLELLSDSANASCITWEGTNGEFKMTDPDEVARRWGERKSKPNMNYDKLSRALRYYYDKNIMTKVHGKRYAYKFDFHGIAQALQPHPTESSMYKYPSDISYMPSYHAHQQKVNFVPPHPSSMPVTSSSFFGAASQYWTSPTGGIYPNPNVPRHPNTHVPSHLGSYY
How it was run: (§1)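 Human transcription factors carrying a GST fusion were produced in yeast, bound to glutathione beads, tagged with DNA barcodes and pooled together with a tag-only sample. Each pool was held with 200 nmole of a random double-stranded 16-mer DNA library in Tris/NaCl/DTT/glycerol buffer for 30 min at room temperature, then washed, crosslinked in 0.1% formaldehyde, proximity-ligated with BsaI/T4 ligase (1 h, 37 °C), PCR-amplified and sequenced on an Illumina NextSeq500. Binding signal is the read frequency of each hexamer for a given factor divided by its frequency in the tag-only sample.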

[2] = molecular target: T2, ELK1 (Homo sapiens, UniProt P19419 1-428); settings: protein: recombinant; tags: N-terminal GST; dsDNA, one strand shown
T2 sequence: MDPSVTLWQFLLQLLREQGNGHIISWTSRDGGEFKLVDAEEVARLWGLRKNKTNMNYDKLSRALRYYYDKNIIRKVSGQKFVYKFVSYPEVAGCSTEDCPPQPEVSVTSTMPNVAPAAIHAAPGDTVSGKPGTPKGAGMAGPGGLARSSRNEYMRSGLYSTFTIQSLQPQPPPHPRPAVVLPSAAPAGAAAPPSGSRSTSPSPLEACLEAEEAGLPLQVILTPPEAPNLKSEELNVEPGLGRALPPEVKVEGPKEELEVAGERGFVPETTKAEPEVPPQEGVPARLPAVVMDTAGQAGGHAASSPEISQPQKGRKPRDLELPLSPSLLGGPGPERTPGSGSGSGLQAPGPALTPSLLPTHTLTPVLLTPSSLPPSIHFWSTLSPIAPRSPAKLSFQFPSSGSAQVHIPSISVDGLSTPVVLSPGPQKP
How it was run: as §1

[3] = molecular target: T3, GABPA (Homo sapiens, UniProt Q06546 1-454); settings: protein: recombinant; tags: N-terminal GST; dsDNA, one strand shown
T3 sequence: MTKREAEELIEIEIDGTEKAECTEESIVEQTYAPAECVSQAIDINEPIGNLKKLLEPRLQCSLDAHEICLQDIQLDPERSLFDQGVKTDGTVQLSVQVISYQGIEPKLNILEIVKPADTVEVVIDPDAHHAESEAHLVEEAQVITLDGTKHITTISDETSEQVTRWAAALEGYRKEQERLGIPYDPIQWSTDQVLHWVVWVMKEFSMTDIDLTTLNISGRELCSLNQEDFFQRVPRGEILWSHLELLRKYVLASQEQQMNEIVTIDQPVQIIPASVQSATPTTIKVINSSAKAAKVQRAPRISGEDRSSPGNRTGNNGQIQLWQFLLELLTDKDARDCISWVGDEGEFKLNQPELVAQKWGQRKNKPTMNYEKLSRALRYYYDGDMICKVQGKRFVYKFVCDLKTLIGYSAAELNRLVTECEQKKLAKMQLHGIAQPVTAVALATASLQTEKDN
How it was run: as §1

[4] = molecular target: ELF1 (Homo sapiens, UniProt P32519 1-619); settings: protein: recombinant; tags: N-terminal GST; dsDNA, one strand shown
How it was run: as §1

[5] = molecular target: T4, EHF (Homo sapiens, UniProt Q9NZC4 1-300); settings: protein: recombinant; tags: N-terminal GST; dsDNA, one strand shown
T4 sequence: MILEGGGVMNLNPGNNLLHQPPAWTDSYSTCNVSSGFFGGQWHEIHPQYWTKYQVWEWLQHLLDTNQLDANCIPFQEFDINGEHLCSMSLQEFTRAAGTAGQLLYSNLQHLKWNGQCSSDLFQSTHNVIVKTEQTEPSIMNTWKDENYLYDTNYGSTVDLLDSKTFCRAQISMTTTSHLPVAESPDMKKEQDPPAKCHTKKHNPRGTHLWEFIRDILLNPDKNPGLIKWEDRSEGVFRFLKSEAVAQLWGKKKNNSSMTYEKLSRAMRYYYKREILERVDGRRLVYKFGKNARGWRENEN
How it was run: as §1

[6] = molecular target: SPIB (Homo sapiens, UniProt Q01892 1-262); settings: protein: recombinant; tags: N-terminal GST; dsDNA, one strand shown
How it was run: as §1

[7] = molecular target: T5, ELK3 (Homo sapiens, UniProt P41970 1-407); settings: protein: recombinant; tags: N-terminal GST; dsDNA, one strand shown
T5 sequence: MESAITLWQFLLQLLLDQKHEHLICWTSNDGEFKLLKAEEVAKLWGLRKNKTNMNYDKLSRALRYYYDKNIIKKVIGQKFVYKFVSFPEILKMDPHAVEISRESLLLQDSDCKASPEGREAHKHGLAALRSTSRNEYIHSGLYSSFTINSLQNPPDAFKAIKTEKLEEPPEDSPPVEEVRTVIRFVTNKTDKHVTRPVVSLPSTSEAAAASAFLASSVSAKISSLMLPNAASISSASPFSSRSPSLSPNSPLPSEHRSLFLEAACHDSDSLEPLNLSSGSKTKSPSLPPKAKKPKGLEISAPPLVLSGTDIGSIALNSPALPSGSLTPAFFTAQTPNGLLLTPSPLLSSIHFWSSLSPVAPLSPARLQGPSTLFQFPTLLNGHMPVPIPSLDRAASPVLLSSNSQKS
How it was run: as §1

[8] = molecular target: T6, FEV (Homo sapiens, UniProt Q99581 1-238); settings: protein: recombinant; tags: N-terminal GST; dsDNA, one strand shown
T6 sequence: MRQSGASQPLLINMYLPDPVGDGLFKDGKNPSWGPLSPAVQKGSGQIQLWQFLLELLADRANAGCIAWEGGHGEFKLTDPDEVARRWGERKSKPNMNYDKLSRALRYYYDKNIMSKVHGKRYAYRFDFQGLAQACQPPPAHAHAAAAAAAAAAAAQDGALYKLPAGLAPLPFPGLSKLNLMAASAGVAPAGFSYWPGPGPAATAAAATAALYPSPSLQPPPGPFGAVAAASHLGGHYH
How it was run: as §1

[9] = molecular target: ETV5 (Homo sapiens, UniProt P41161 1-510); settings: protein: recombinant; tags: N-terminal GST; dsDNA, one strand shown
How it was run: as §1

[10] = molecular target: HSF1 (Homo sapiens, UniProt Q00613 1-529); settings: protein: recombinant; tags: N-terminal GST; chain copies: 3; dsDNA, one strand shown
How it was run: as §1

[11] = molecular target: T7, SPIC (Homo sapiens, UniProt Q8N5J4 1-248); settings: protein: recombinant; tags: N-terminal GST; dsDNA, one strand shown
T7 sequence: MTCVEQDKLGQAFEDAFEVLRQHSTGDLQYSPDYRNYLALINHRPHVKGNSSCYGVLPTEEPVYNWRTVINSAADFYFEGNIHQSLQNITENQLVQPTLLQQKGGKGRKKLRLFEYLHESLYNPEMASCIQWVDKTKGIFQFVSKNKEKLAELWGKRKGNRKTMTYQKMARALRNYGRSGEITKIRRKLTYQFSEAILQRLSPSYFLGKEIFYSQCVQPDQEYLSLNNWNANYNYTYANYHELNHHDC
How it was run: as §1

[12] = molecular target: ELF4 (Homo sapiens, UniProt Q99607 1-663); settings: protein: recombinant; tags: N-terminal GST; dsDNA, one strand shown
How it was run: as §1

[13] = molecular target: T8, ELK4 (Homo sapiens, UniProt P28324-2 1-405); settings: protein: recombinant; tags: N-terminal GST; dsDNA, one strand shown
T8 sequence: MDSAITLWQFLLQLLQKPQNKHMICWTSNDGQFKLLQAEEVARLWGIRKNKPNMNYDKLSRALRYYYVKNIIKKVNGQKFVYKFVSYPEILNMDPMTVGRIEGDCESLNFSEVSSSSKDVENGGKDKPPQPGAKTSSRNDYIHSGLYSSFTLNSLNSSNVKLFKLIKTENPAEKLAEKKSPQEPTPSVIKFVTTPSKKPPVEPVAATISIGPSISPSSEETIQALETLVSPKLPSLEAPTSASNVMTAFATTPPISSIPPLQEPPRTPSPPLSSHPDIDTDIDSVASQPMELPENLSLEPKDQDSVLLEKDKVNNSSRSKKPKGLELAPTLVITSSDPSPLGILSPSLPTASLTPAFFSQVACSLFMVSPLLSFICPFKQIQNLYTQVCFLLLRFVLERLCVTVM
How it was run: as §1

[14] = molecular target: T9, ETV2 (Homo sapiens, UniProt O00321 1-342); settings: protein: recombinant; tags: N-terminal GST; dsDNA, one strand shown
T9 sequence: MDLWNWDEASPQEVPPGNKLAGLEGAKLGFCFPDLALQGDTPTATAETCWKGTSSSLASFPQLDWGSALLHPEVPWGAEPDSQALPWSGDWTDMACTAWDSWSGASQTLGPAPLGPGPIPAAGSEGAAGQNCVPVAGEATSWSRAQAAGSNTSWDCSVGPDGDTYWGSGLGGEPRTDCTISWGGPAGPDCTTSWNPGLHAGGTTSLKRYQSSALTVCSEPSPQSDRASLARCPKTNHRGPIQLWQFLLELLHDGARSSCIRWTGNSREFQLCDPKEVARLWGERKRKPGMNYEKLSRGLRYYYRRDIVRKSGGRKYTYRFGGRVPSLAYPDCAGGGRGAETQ
How it was run: as §1

[15] = molecular target: CRX (Homo sapiens, UniProt O43186 1-299); settings: protein: recombinant; tags: N-terminal GST; dsDNA, one strand shown
How it was run: as §1

[16] = molecular target: ETV1 (Homo sapiens, UniProt P50549 1-477); settings: protein: recombinant; tags: N-terminal GST; dsDNA, one strand shown
How it was run: as §1

[17] = molecular target: T10, ERG (Homo sapiens, UniProt P11308 1-479); settings: protein: recombinant; tags: N-terminal GST; dsDNA, one strand shown
T10 sequence: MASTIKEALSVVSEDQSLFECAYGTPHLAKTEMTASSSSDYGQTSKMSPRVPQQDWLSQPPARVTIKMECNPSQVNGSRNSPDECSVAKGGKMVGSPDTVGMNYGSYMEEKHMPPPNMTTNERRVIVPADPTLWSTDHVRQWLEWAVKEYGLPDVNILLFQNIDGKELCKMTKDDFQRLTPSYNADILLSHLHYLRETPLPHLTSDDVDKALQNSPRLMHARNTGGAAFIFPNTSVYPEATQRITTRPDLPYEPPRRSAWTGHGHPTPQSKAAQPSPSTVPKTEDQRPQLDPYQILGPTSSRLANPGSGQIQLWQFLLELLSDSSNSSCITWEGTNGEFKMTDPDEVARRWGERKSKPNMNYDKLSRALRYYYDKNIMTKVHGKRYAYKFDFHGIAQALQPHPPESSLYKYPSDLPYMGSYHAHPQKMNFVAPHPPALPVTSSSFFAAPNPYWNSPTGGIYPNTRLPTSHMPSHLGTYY
How it was run: as §1

[18] = molecular target: SPI1 (Homo sapiens, UniProt P17947 1-270); settings: protein: recombinant; tags: N-terminal GST; dsDNA, one strand shown
How it was run: as §1

Chain of ETV5 (P41161 whole entry): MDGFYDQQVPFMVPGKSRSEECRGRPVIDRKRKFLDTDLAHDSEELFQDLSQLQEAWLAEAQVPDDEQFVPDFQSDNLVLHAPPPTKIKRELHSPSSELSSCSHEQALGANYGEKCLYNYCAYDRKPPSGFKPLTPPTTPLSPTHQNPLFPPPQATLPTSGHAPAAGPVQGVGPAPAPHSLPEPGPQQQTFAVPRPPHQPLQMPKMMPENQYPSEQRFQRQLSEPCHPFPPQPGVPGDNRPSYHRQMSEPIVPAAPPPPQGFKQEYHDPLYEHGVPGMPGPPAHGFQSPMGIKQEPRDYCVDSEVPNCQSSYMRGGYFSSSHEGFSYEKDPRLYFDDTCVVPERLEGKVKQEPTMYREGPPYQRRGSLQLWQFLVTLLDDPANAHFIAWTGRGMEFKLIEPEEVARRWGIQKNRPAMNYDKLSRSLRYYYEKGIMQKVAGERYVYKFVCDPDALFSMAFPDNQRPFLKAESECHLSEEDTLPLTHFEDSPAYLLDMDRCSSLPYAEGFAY
Chain of ETV1 (P50549 whole entry): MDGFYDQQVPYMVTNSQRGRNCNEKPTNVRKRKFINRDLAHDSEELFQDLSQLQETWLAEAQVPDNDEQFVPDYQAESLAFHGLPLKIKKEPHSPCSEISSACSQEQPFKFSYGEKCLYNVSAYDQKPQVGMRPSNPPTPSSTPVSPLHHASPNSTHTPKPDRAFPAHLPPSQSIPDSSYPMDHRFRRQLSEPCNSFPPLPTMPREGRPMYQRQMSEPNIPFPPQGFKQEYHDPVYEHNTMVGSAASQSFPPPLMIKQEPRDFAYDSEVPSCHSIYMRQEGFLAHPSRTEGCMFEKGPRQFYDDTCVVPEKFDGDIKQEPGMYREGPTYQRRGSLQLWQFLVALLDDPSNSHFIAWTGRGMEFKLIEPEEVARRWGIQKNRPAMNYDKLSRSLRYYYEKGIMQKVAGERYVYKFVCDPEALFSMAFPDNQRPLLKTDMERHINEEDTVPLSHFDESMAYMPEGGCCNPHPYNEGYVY
Chain of ELF1 (P32519 whole entry): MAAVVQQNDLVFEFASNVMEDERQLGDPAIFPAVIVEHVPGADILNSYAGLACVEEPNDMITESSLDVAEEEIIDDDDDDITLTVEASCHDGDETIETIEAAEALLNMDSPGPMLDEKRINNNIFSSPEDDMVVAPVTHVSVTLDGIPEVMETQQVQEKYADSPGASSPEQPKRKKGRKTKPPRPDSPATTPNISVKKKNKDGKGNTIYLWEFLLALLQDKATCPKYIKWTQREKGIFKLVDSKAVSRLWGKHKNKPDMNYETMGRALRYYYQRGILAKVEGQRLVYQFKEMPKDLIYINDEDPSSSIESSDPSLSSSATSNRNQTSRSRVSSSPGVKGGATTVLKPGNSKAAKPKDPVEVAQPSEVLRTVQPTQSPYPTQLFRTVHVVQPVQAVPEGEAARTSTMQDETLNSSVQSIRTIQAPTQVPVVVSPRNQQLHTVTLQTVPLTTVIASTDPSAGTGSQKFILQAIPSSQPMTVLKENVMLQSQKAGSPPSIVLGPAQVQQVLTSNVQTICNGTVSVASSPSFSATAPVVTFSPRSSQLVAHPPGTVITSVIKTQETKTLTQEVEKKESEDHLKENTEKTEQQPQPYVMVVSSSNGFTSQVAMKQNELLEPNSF
Chain of HSF1 (Q00613 whole entry): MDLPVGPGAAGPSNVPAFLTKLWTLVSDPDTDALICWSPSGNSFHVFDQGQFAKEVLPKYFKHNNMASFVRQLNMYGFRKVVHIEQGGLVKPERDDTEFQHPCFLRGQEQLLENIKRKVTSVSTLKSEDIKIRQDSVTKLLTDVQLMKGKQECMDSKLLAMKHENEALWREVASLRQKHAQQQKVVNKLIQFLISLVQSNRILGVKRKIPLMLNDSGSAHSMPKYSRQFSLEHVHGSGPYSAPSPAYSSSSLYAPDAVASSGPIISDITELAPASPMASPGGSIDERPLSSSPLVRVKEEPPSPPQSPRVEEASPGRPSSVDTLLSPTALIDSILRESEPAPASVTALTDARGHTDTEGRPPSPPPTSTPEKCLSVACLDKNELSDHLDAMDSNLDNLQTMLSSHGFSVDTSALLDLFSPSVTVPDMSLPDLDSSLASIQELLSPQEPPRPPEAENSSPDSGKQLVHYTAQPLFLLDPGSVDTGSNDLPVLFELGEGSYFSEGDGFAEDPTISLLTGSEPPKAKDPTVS
Chain of ELF4 (Q99607 whole entry): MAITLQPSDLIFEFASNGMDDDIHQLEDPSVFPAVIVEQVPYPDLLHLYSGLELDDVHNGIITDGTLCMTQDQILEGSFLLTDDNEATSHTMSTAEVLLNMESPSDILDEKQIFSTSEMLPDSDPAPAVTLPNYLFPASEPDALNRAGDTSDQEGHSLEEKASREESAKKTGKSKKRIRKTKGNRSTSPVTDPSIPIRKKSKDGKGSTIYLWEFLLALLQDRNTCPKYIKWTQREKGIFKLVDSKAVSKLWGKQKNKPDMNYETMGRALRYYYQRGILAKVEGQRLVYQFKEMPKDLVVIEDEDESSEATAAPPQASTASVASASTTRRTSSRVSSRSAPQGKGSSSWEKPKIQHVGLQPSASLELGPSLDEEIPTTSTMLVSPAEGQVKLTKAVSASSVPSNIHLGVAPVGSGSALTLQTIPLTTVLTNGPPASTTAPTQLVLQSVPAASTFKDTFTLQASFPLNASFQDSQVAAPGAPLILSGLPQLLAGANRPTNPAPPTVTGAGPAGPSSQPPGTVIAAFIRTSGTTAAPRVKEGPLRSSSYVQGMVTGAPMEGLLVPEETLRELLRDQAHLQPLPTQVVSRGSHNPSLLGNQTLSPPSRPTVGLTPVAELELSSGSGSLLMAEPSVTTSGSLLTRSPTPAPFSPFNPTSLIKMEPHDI
Chain of SPIB (Q01892 whole entry): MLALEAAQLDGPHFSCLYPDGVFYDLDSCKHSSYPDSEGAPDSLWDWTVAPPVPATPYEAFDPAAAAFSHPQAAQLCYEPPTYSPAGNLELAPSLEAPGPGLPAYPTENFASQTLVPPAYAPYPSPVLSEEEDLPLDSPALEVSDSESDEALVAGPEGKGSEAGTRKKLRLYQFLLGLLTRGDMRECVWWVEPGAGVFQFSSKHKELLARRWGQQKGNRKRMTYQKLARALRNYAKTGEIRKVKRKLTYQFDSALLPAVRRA
Chain of CRX (O43186 whole entry): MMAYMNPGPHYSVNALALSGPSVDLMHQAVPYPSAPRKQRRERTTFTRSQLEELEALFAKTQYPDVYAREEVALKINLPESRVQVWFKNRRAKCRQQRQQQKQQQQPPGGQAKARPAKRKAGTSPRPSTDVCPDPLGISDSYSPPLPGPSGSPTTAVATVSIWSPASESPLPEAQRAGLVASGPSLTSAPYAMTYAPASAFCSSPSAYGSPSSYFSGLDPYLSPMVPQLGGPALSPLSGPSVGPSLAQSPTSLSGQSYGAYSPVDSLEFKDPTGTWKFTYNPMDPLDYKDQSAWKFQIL

Sequence	binding signal [1]	binding signal [2]	binding signal [3]	binding signal [4]	binding signal [5]	binding signal [6]	binding signal [7]	binding signal [8]	binding signal [9]	binding signal [10]	binding signal [11]	binding signal [12]	binding signal [13]	binding signal [14]	binding signal [15]	binding signal [16]	binding signal [17]	binding signal [18]
CAGAAT	1 fold enrichment (6-mer frequency, TF over GST control)	1.01 fold enrichment (6-mer frequency, TF over GST control)	1.02 fold enrichment (6-mer frequency, TF over GST control)	1.03 fold enrichment (6-mer frequency, TF over GST control)	1.05 fold enrichment (6-mer frequency, TF over GST control)	1.05 fold enrichment (6-mer frequency, TF over GST control)	1.01 fold enrichment (6-mer frequency, TF over GST control)	1.05 fold enrichment (6-mer frequency, TF over GST control)	1.01 fold enrichment (6-mer frequency, TF over GST control)	2.05 fold enrichment (6-mer frequency, TF over GST control)	1.01 fold enrichment (6-mer frequency, TF over GST control)	1.13 fold enrichment (6-mer frequency, TF over GST control)	1.05 fold enrichment (6-mer frequency, TF over GST control)	1.13 fold enrichment (6-mer frequency, TF over GST control)	1.34 fold enrichment (6-mer frequency, TF over GST control)	1.04 fold enrichment (6-mer frequency, TF over GST control)		
CGATAG	1.07 fold enrichment (6-mer frequency, TF over GST control)	1.11 fold enrichment (6-mer frequency, TF over GST control)	1.18 fold enrichment (6-mer frequency, TF over GST control)	1.15 fold enrichment (6-mer frequency, TF over GST control)	1.05 fold enrichment (6-mer frequency, TF over GST control)	1.07 fold enrichment (6-mer frequency, TF over GST control)	1.11 fold enrichment (6-mer frequency, TF over GST control)	1.15 fold enrichment (6-mer frequency, TF over GST control)	1.18 fold enrichment (6-mer frequency, TF over GST control)	1.14 fold enrichment (6-mer frequency, TF over GST control)	1.18 fold enrichment (6-mer frequency, TF over GST control)	1.12 fold enrichment (6-mer frequency, TF over GST control)	1.16 fold enrichment (6-mer frequency, TF over GST control)	1.16 fold enrichment (6-mer frequency, TF over GST control)		1.16 fold enrichment (6-mer frequency, TF over GST control)	1.16 fold enrichment (6-mer frequency, TF over GST control)	1.1 fold enrichment (6-mer frequency, TF over GST control)
